# Data: PubChem BioAssay (NCI)
# Values joined by “and” are separate entries in the source; they are usually repeats but may differ in a detail not shown here. Identical values can stand only once. The panel holds about 83,000 compounds, 20% with a hit somewhere; the sample as a whole holds those more often.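 The test compound was applied at a single concentration to cells in 96-well plates for 48 hours, and percent growth was recorded.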 Some structures have more than one record in an assay (separate samples or runs), and their calls can disagree. Active and inactive are the calls of the source. Rule for the calls: active = growth percent below 10; inactive = the rest.
# How the values were obtained:
# Assay in all cases: NCI-60 one-dose screen, 48 h (100 = growth as untreated, 0 = no growth, -100 = all killed)
# Conditions in all cases: 10 µM unless noted
# SK-MEL-2 melanoma = test system: SK-MEL-2 melanoma
# EKVX NSCLC = test system: EKVX NSCLC
# SN12C renal = test system: SN12C renal
# UO-31 renal = test system: UO-31 renal
# TK-10 renal = test system: TK-10 renal
# ACHN renal = test system: ACHN renal
# CAKI-1 renal = test system: CAKI-1 renal
# A498 renal = test system: A498 renal
# CCRF-CEM leukemia = test system: CCRF-CEM leukemia
# MOLT-4 leukemia = test system: MOLT-4 leukemia
# SR leukemia = test system: SR leukemia
# RPMI-8226 leukemia = test system: RPMI-8226 leukemia
# OVCAR-8 ovarian = test system: OVCAR-8 ovarian
# OVCAR-5 ovarian = test system: OVCAR-5 ovarian
# SK-OV-3 ovarian = test system: SK-OV-3 ovarian
# IGROV1 ovarian = test system: IGROV1 ovarian
# OVCAR-3 ovarian = test system: OVCAR-3 ovarian
# HS 578T breast = test system: HS 578T breast
# NCI/ADR-RES ovarian = test system: NCI/ADR-RES ovarian
# OVCAR-4 ovarian = test system: OVCAR-4 ovarian
SMILES,growth (SK-MEL-2 melanoma),growth (EKVX NSCLC),growth (SN12C renal),growth (UO-31 renal),growth (TK-10 renal),growth (ACHN renal),growth (CAKI-1 renal),growth (A498 renal),growth (CCRF-CEM leukemia),growth (MOLT-4 leukemia),growth (SR leukemia),growth (RPMI-8226 leukemia),growth (OVCAR-8 ovarian),growth (OVCAR-5 ovarian),growth (SK-OV-3 ovarian),growth (IGROV1 ovarian),growth (OVCAR-3 ovarian),growth (HS 578T breast),growth (NCI/ADR-RES ovarian),growth (OVCAR-4 ovarian)
c1ccc(NCc2ccc3c(c2)OCO3)cc1,106% (inactive) and 105% (inactive),107% (inactive),105% (inactive) and 100% (inactive),78.7% (inactive) and 83% (inactive),102% (inactive) and 99.7% (inactive),109% (inactive) and 97.4% (inactive),96.8% (inactive) and 101% (inactive),101% (inactive) and 86.9% (inactive),101% (inactive) and 92.3% (inactive),95.7% (inactive) and 97.2% (inactive),92.5% (inactive) and 92.2% (inactive),99.6% (inactive) and 93.7% (inactive),98.1% (inactive),110% (inactive) and 98% (inactive),92.4% (inactive) and 99.3% (inactive),118% (inactive) and 102% (inactive),103% (inactive) and 105% (inactive),109% (inactive) and 104% (inactive),106% (inactive) and 105% (inactive),–
Oc1nc(NCCc2ccccc2)sc1/C=C1\C=Nc2ncccc21,-4.61% (active) and 28.8% (inactive),40.9% (inactive) and 46% (inactive),33.5% (inactive) and 15.9% (inactive),36.6% (inactive) and 25.2% (inactive),18.8% (inactive) and 34.2% (inactive),-12% (active) and 16% (inactive),54.8% (inactive) and 37.4% (inactive),-21.3% (active) and -7.55% (active),5.53% (active) and 9.93% (active),8.59% (active) and 11.4% (inactive),-1.51% (active) and 5.6% (active),38.7% (inactive) and 39.2% (inactive),9.67% (active) and 14% (inactive),18.1% (inactive) and 37.8% (inactive),2.11% (active) and 27% (inactive),–,3.41% (active) and 5.65% (active),8.82% (active) and 8.78% (active),58.4% (inactive) and 72.9% (inactive),32.3% (inactive) and 23.8% (inactive)
COC(=O)/C=C/c1cc(O)c2c(c1)C(C(=O)OC)C(c1ccc(O)c(O)c1)O2 (stereo not drawn),50.6% (inactive) and 49.3% (inactive),35.2% (inactive) and 38.2% (inactive),29.5% (inactive) and 24.6% (inactive),38.1% (inactive) and 40.4% (inactive),55% (inactive) and 51.8% (inactive),26.2% (inactive) and 27.2% (inactive),17.5% (inactive) and 18.5% (inactive),18.2% (inactive) and 6.71% (active),13.5% (inactive) and 16% (inactive),17.8% (inactive) and 21.7% (inactive),5.46% (active) and 10.8% (inactive),36% (inactive) and 34.4% (inactive),13.3% (inactive) and 14.7% (inactive),69.3% (inactive) and 54.7% (inactive),43.1% (inactive) and 29.2% (inactive),44.6% (inactive) and 38.3% (inactive),-1.91% (active) and 9.26% (active),33.2% (inactive) and 44.9% (inactive),18.3% (inactive) and 15.8% (inactive),–
Cc1ccc2nc3c(nc2c1)-c1cccc2cccc-3c12,107% (inactive),71.4% (inactive),81.2% (inactive),63.1% (inactive),83.5% (inactive),68.6% (inactive),79.1% (inactive),83.1% (inactive),85.7% (inactive),80.1% (inactive),64.9% (inactive),89.9% (inactive),69.6% (inactive),94.6% (inactive),112% (inactive),63.9% (inactive),88.1% (inactive),92.9% (inactive),86.1% (inactive),–
O=C(CCc1ccc(O)cc1)N/N=C/c1cc(Br)ccc1O,80.7% (inactive),91% (inactive),63.7% (inactive),19.5% (inactive),88.9% (inactive),27% (inactive),18.7% (inactive),78.5% (inactive),13.3% (inactive),8.16% (active),26.6% (inactive),45.2% (inactive),56.2% (inactive),53.3% (inactive),61.2% (inactive),–,44.4% (inactive),90.3% (inactive),16.7% (inactive),34.7% (inactive)
O=[N+]([O-])c1ccc(N/N=C\c2cc(Br)ccc2O)nc1,39.7% (inactive),81% (inactive) and 46.4% (inactive),22.3% (inactive) and 20.3% (inactive),-6.22% (active) and -11.8% (active),22.1% (inactive) and 37.9% (inactive),4.98% (active) and 10.6% (inactive),0.337% (active) and 2.29% (active),69.5% (inactive),17.5% (inactive) and -4.06% (active),12% (inactive) and -9.48% (active),20.2% (inactive) and 3.08% (active),32.5% (inactive) and -9.9% (active),11.9% (inactive) and 3.96% (active),52% (inactive) and 54.4% (inactive),27.1% (inactive) and 27.7% (inactive),13.5% (inactive) and 8.02% (active),11.2% (inactive) and 24.5% (inactive),39.1% (inactive) and 61.4% (inactive),5.25% (active) and 6.08% (active),–
CCCCCCCCCCCCCCCCOc1ccc(C)cc1,115% (inactive),99.7% (inactive),104% (inactive),81.5% (inactive),109% (inactive),104% (inactive),105% (inactive),92.3% (inactive),127% (inactive),103% (inactive),97.9% (inactive),118% (inactive),106% (inactive),–,108% (inactive),127% (inactive),108% (inactive),110% (inactive),103% (inactive),99.8% (inactive)
O=C(O)c1cc(C(=O)O)cc([N+](=O)[O-])c1,102% (inactive),106% (inactive),107% (inactive),91.3% (inactive),102% (inactive),105% (inactive),96.2% (inactive),103% (inactive),94.9% (inactive),98.4% (inactive),86.4% (inactive),108% (inactive),106% (inactive),105% (inactive),–,108% (inactive),111% (inactive),112% (inactive),106% (inactive),–
CCC(=O)C(CC)c1cccc(OC)c1 (stereo not drawn),116% (inactive),106% (inactive),112% (inactive),89.9% (inactive),101% (inactive),106% (inactive),94.4% (inactive),87.8% (inactive),93.8% (inactive),98.4% (inactive),96.7% (inactive),101% (inactive),105% (inactive),115% (inactive),121% (inactive),–,117% (inactive),106% (inactive),101% (inactive),–
CCN(CC)CCC(CNc1ccnc2cc(Cl)ccc12)c1ccc(OC)cc1 (stereo not drawn),101% (inactive) and 61.7% (inactive),69.6% (inactive) and 85.6% (inactive),71.4% (inactive) and 60.8% (inactive),-5.93% (active) and -3.07% (active),58.5% (inactive) and 46.3% (inactive),37.5% (inactive) and 33.3% (inactive),55.6% (inactive) and 21.6% (inactive),38.2% (inactive) and 28.7% (inactive),63.4% (inactive) and 45.8% (inactive),52.3% (inactive) and 52.5% (inactive),-26% (active) and -16.4% (active),60.1% (inactive) and 39% (inactive),63.6% (inactive) and 46% (inactive),76.1% (inactive) and 89.4% (inactive),92.7% (inactive) and 78.5% (inactive),–,84.3% (inactive) and 80.9% (inactive),74% (inactive),76.7% (inactive) and 72.8% (inactive),29.8% (inactive) and 47.4% (inactive)
